# Experimental data as given in PubChem BioAssay AID493240 (Broad Institute, 2011).
# Among all 1,300 compounds or so, about 270 (21%) were called active. How the calls were made is not given here. Not all results are given here. Measured potencies and affinities stand elsewhere.
# Test: SK-MEL-5 parental cell viability loss, dose response, orthogonal assay for MITF inhibitor project, CellTiter-Glo, cherry-picked, set 3 (AID 493240)
# Details: SK-MEL-5 viability, ATP luminescence (CellTiter-Glo), 24 h; series mostly up to 35 µM
row,SMILES,outcome
1,Oc1ccc(CNc2ccccc2F)c2cccnc12,inactive
2,O=C(Cn1ncc(Cl)c(Cl)c1=O)c1ccc(Cl)cc1,inactive
3,Nc1nnnn1/N=C/C(Br)=C/c1ccccc1,inactive
4,Cc1ccsc1C(=O)OCC(=O)Nc1sccc1C(N)=O,inactive
5,CN(C)c1nc(C=C(C#N)C#N)c(Cl)n1-c1ccc(F)cc1,inactive
6,COc1ccc(-c2cc(-c3ccccc3O)[nH]n2)cc1OC,inactive
7,COc1ccc(/C=N/Nc2ccccn2)cc1OC,inactive
8,CCCCNC(=O)Nc1ccc(C2SCCS2)cc1,inactive
9,CN(C)Cc1c(O)ccc2c1O/C(=C\C=C\c1ccccc1)C2=O,inactive
10,Cc1nc2ccccn2c1C(=O)/C=C/c1cccc([N+](=O)[O-])c1,inactive
11,O=C(/C=C/c1cccc([N+](=O)[O-])c1)n1cnc2ccccc21,inactive
12,CCCOC(=O)c1ccc(NC(=O)C2CCCO2)cc1 (stereo unspecified),inactive
13,O=C(Nc1nnc(Cc2ccccc2)s1)c1ccccc1,inactive
14,CCOc1ccc(NC(=O)Nc2cccc(C(=O)O)c2)cc1,inactive
15,Cc1ccc(O)c(NC(=O)c2ccc3c(c2)C(=O)N(CC(C)C)C3=O)c1,inactive
16,CCN(CC)C(=O)CCCOc1ccc(Cl)cc1Cl,inactive
17,O=C(O)c1cccc(N/N=C/c2cccs2)c1,inactive
18,N#Cc1cc2c(nc1SC1CC(=O)N(c3ccccc3)C1=O)CCC2 (stereo unspecified),inactive
19,Cc1ccc2nc3cc([N+](=O)[O-])cc([N+](=O)[O-])c3cc2c1,inactive
20,CCOC(=O)c1nnn(-c2ccc([N+](=O)[O-])cc2[N+](=O)[O-])c1C,inactive
21,COc1ccc(Nc2oc(-c3ccc(OC)cc3)nc2C#N)cc1,inactive
22,Cc1cccc(-c2nc(C#N)c(NCc3ccco3)o2)c1,inactive
23,COC(=O)c1c(C)[nH]c(/C=N/Nc2ccccc2)c1C,inactive
24,OCCNc1c2ccccc2nc2c(F)c(F)c(F)c(F)c12,inactive
25,FC(F)(F)Oc1ccc(-c2cn3cccnc3n2)cc1,inactive

row,SMILES,outcome
1,COc1ccc(NC(=O)Nc2ccc(F)c(F)c2)c(OC)c1,inactive
2,Cc1ccc(-c2c[n+](Cc3ccc(Cl)cc3)c3n2CCC3)cc1,inactive
3,Cc1ccc(-c2c[n+](Cc3cccc(Cl)c3)c3n2CCC3)cc1,inactive
4,CC1CC(C)C[N+](=C2C=C(N3CCCC3)CC(C)(C)C2)C1 (stereo unspecified),inactive
5,COc1ccc(-c2noc(-c3cccs3)n2)cc1OC,inactive
6,O=C(Nc1cccnc1Cl)c1cc(-c2ccco2)on1,inactive
7,CCN(CC)S(=O)(=O)c1ccc(N2CCCC2)c(NC(=O)c2ccc([N+](=O)[O-])o2)c1,inactive
8,CSc1nc(N)n2nc(-c3ccccc3)cc2n1,inactive
9,COc1ccc(C(NC(C)=O)c2ccc3cccnc3c2O)c(OC)c1 (stereo unspecified),inactive
10,C(=N\Nc1cc(N2CCCCC2)ncn1)/c1ccco1,inactive
11,Cc1csc(N/N=C/c2ccc([N+](=O)[O-])cc2)n1,inactive
12,COc1ccc(-c2csc(N(C)C(=O)c3ccco3)n2)cc1,inactive
13,CC(=O)c1sc(N/N=C\c2ccc(N(C)C)cc2)nc1C,inactive
14,CCOc1ccc(C(=O)N2CCc3ccccc32)cc1,inactive
15,CC(=O)Oc1ccc(C)cc1-n1nc2ccccc2n1,inactive
16,CC(=O)Cn1ncc(Br)c(Br)c1=O,inactive
17,O=C(CCCN1C(=O)S/C(=C\c2ccccc2)C1=O)NNC(=O)c1ccccc1O,inactive
18,O=C(CCCCl)NC(=S)Nc1ccc(N2CCOCC2)cc1,inactive
19,N/C(=N\OC(=O)Cc1cccs1)c1ccccc1,inactive
20,Cc1cc(C(=O)CSc2nnc3ccccn23)c(C)n1-c1ccccc1,inactive
21,O=C(Nc1cnc2ccccn2c1=O)c1ccc(F)cc1,inactive
22,O=C(Cc1ccc2c(c1)OCO2)NN=Cc1ccc([N+](=O)[O-])o1,inactive
23,CC1(C(=O)N/N=C/c2ccc([N+](=O)[O-])o2)CC1(Br)Br (stereo unspecified),inactive
24,Cc1ccc(NC(=O)CCC(=O)N/N=C/c2ccc([N+](=O)[O-])o2)cc1C,inactive
25,Cc1ccc(NCC(=O)N/N=C\c2ccc([N+](=O)[O-])o2)cc1,inactive

row,SMILES,outcome
1,CCCCn1c(=O)[nH]c(=O)c2c1nc(Cn1ncc(Cl)c(Cl)c1=O)n2CCC,inactive
2,O=c1c(Cl)c(Cl)cnn1-c1ccccc1,inactive
3,CC(=O)OCCCNc1cc(Sc2ccc(Cl)cc2)c2nonc2c1[N+](=O)[O-],inactive
4,Cc1ccccc1OCc1nc2c3cnn(C)c3ncn2n1,inactive
5,c1cnc(SCCOc2ccc3c(c2)CCC3)nc1,inactive
6,CCn1nccc1C(=O)Nc1ccc(C)c(C)c1,inactive
7,Cc1ccc(NC(=O)c2cnc3ccccc3n2)cc1C,inactive
8,ClC1(Cl)CC1CSc1nnc(-c2ccncc2)o1 (stereo unspecified),inactive
9,O=C(Nc1ccc2nc3n(c(=O)c2c1)CCCCC3)c1cc([N+](=O)[O-])ccc1F,inactive
10,CC1CCN(CC2C(=O)O[C@@H]3C[C@@]4(C)CCC[C@H](C)C4=C[C@H]23)CC(C)(C)C1 (stereo partly specified),inactive
11,COc1cc(C(=O)N/N=C(\c2ccccc2)c2ccccn2)cc(OC)c1OC,inactive
12,O=C(NCc1ccc2c(c1)OCO2)c1cc(=O)[nH]c2ccccc12,inactive
13,COc1ccc(N(Cc2cc(=O)[nH]c3ccccc23)C(=O)CCl)cc1,inactive
14,CCC(=O)OCCNc1cc(Sc2nccn2C)c2nonc2c1[N+](=O)[O-],inactive
15,O=C1c2ccccc2C(=O)N1CCSc1ccccc1,inactive
16,CN(c1ccc2nc3ccccc3c(=O)n2n1)C1CCCCC1,inactive
17,O=C(CCl)Nc1cn(-c2ccccc2)nc1-c1ccccc1,inactive
18,Cc1ccc(NC(=O)c2cc(-c3cccs3)on2)cc1,inactive
19,Cc1ccc2oc(C(Cl)(Cl)Cl)cc(=O)c2c1,inactive
20,O=C(CCl)N1c2ccccc2CCc2ccccc21,inactive
21,Cc1ccc(NC(=O)/C=C/c2ccc([N+](=O)[O-])s2)c(C)c1,inactive
22,CCCOc1ccc(C(=O)C(CN2CCCC2)c2ccccc2)cc1 (stereo unspecified),inactive
23,CCSC1(SCC)N=C(N)C2(C#N)C(c3ccc(F)cc3)C12C#N (stereo unspecified),inactive
24,O=C(CCCc1ccccc1)Nc1cccc(C(=O)O)c1,inactive
25,O=C(CSCc1c(F)cccc1F)Nc1ccccc1,inactive

row,SMILES,outcome
1,CSc1nc(N)n2nc(-c3ccc(Cl)cc3)cc2n1,inactive
2,N#C/C(=C\C=C\c1ccccc1[N+](=O)[O-])C(=O)NC1CCCCC1,inactive
3,CN(C)c1nc(-c2ccccn2)nnc1-c1ccccc1,inactive
4,CCOc1cc(/C=C\[N+](=O)[O-])ccc1OCC(=O)N1CCOCC1,inactive
5,CS(=O)(=O)c1ccc2nc(NC(=O)c3ccccc3Br)sc2c1,inactive
6,COc1ccc(-n2ncc3c(N4CCCCC4)ncnc32)cc1,inactive
7,CN(C)c1cc[n+](CC(=O)c2ccc(-c3ccccc3)cc2)cc1,inactive
8,COc1cccc(NC(=O)c2cnn(-c3ccccc3)c2C)c1,inactive
9,CN1CCN(CCCOc2ccc(-c3ccccc3)cc2)CC1,inactive
10,O=C(CCl)N1N=C(c2ccco2)CC1c1cccs1 (stereo unspecified),inactive
11,CC(C)(C)OC(=O)N1CCN(C(=O)c2nc[nH]c2C(=O)N2CCN(c3ccccc3)CC2)CC1,inactive
12,COCC(C)Nc1ncnc2c1cnn2-c1ccc(Cl)cc1 (stereo unspecified),inactive
13,CC1CCCC(C)N1CCCNC(=O)c1cc2c(s1)-c1ccccc1OC2 (stereo unspecified),inactive
14,C=CCn1c(C)cc(C(=O)CN2C(=O)c3ccccc3S2(=O)=O)c1C,inactive
15,N#C/C(=C\c1c[nH]c2ccccc12)C(=O)NC1CC1,inactive
16,COc1cccc(N2CCN(C(=O)c3ccc(CS(=O)c4ccccc4Cl)o3)CC2)c1 (stereo unspecified),inactive
17,C=C1C(=O)C2=CC1CCC(=O)C1(C)CCC(OC(C)=O)C(C)(C)C1CC2O (stereo unspecified),inactive
18,O=C(CCCc1ccccc1)N1CCN(C2CCCCC2)CC1,inactive
19,NC(=O)c1ccccc1NC(=O)/C=C/c1cccc(Cl)c1,inactive
20,CC(C)C(=O)Nc1ccc2nn(-c3ccc(F)cc3)nc2c1,inactive
21,Cc1cc(/C(N)=N/OC(=O)c2ccc(Cl)cc2)no1,inactive
22,COc1ccccc1OCCN1CSC(=S)N(C)C1,inactive
23,CC(=O)CSc1ccc(-c2nc3cc(C)c(C)cc3[nH]2)cn1,inactive
24,Cc1[nH]n(-c2ccccc2)c(=O)c1N=Nc1cccc(C(=O)O)c1,inactive
25,CCOc1ccc(/C=C2\SC(=S)N(CCC(=O)O)C2=O)cc1,inactive

row,SMILES,outcome
1,CC(=O)c1cccc(NC(=O)/C=C/c2ccc([N+](=O)[O-])s2)c1,inactive
2,COc1ccccc1-c1nnc(-c2ccc(C)cc2)o1,inactive
3,COc1ccccc1-c1nc(-c2ccc(C)nc2OC)no1,inactive
4,O=C(O)c1ccc(N/N=C/c2ccc(OC(=O)c3cccc(Cl)c3)cc2)cc1,inactive
5,O=C(Nc1ccccc1N1CCOCC1)c1ccc([N+](=O)[O-])o1,inactive
6,CCCC(=O)N1CCN(c2ccc(NC(=O)c3ccc([N+](=O)[O-])o3)cc2Cl)CC1,inactive
7,CC(C)C(=O)N1CCN(c2ccc(NC(=O)c3ccc([N+](=O)[O-])o3)cc2Cl)CC1,inactive
8,CN1CCN(c2ccc(NC(=O)c3ccc([N+](=O)[O-])o3)cc2Cl)CC1,inactive
9,CCC(=O)N1CCN(c2ccc(Cl)cc2NC(=O)c2ccc([N+](=O)[O-])o2)CC1,inactive
10,Cc1cccc(NC(=O)c2ccc([N+](=O)[O-])o2)c1C,inactive
11,CCn1c(=O)c([N+](=O)[O-])c(Cl)c2ccccc21,inactive
12,CC(=O)N/C(N)=N/c1nc(=O)c2ccccc2s1,inactive
13,COc1ccc(C(=O)/C=C(\C)Nc2ccc3c(c2)OCO3)cc1,inactive
14,Clc1nccnc1N/N=C/c1ccc(Br)cc1,inactive
15,COc1cc(/C=C/C(=O)N2CCC=CC2=O)cc(OC)c1OC,inactive
16,CCOc1cc(NC(=O)CCl)c(OCC)cc1NC(=O)CCl,inactive
17,Cc1c(C#N)c(NC(=O)CCl)n(Cc2ccccc2)c1C,inactive
18,O=C(CCl)Nc1cccc(Oc2ccccc2)c1,inactive
19,Cc1ccc(C(=O)Nc2cnc3ccccc3c2)cc1,inactive
20,O=C(O)CSCC(=O)Nc1ccc(C2CCCCC2)cc1,inactive
21,CC(=O)Nc1cccc(-c2nnc(-c3ccccc3)o2)c1,inactive
